Assay outcomes as filed in PubChem BioAssay.
Shown are actives, neighbours in structure and some others; about 21% of the full set was active somewhere.
Shiga inhibitor = inhibitors of Shiga toxin in Vero cells. inhibition, % at 38.7 µM. 290,000 tested, 9.2% active. Vero cells, Shiga toxin protein synthesis inhibition reporter; in the data active = inhibition mostly above about 28%, no sharp cut-off; inactive = mostly below about 43%; note: 0% is about no effect
HCV inhibitor = HCV inhibition; Huh7.5.1 HCVcc-Cre infection, luciferase reporter, 44 h; 340,000 tested, 3.4% active; Potency, µM (highest dose often 41.8 µM), for inactives: at the highest dose activity change, negative = inhibition, hits mostly inhibitors; AID 651820; note: potency is the fitted concentration of half-maximal effect; % is set by controls: 0 for no effect and ±100 for the full control effect
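Luciferase read-out (15 sec integration) after a 15 min room-temperature substrate step quantifies HCVcc-Cre infection. Cells, 1,000 per well, had compound added 4 h post-plating, then virus at ~0.5 moi, and were cultured 44 h.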
Pf growth 48h = P. falciparum growth inhibition at 48 hours (one generation) | P. falciparum luciferase growth in erythrocytes, 48 h | Potency, µM (top dose mostly 28.7 µM), inactives show at the top dose activity change, negative = inhibition, actives largely listed as inhibitors | 310,000 tested, 5.9% active; note: potency is the fitted concentration of half-maximal effect; % is set by controls: 0 for no effect and ±100 for the full control effect
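Luciferase-expressing P. falciparum in infected erythrocytes (2% hematocrit, 0.1% parasitemia final) in RPMI 1640/0.5% Albumax were exposed to compound for 48 hours at 37 C, 5% CO2; growth read as luminescence.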
CHX counter = affects cycloheximide protein synthesis inhibition readout, counter-screen | cell reporter, cycloheximide protein synthesis inhibition counterscreen | max response, % | 300,000 tested, 12% active; in the data active = max response mostly above about 13%, no sharp cut-off; inactive = mostly below about 14%; note: read at 38.3 µM for the half of the compounds with a filed dose; 0% is about no effect
Pf growth 96h = P. falciparum growth inhibition at 96 hour, primary screen for plastid delayed-death inhibitors; P. falciparum luciferase reporter growth, 96 h; Potency, µM (highest dose often 28.7 µM), for inactives: at the top dose activity change, negative = inhibition, most hits filed as inhibitors; 320,000 tested, 6.9% active; AID 504834; note: potency is the fitted concentration of half-maximal effect; % is set by controls: 0 for no effect and ±100 for the full control effect
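P. falciparum expressing integrated firefly luciferase grown in erythrocytes (2% hematocrit, 0.05% parasitemia final) with compounds for 96 hours at 37 C, 5% CO2. Growth inhibition read as loss of luminescence after adding luciferase detection reagent.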
HCMV antiviral = human cytomegalovirus inhibition; HFF cells, HCMV-luciferase reporter, 72 h; stronger effect = lower value; activity change, negative = inhibition, % at 57.5 µM; 410,000 tested, 4.5% active; in the data active = activity change below about -60%; inconclusive = no clear call, values can overlap the other calls; inactive = above about -39%; note: % is set by controls: 0 for no effect and ±100 for the full control effect
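Two-dose cell screen: HFF monolayers treated with compounds and infected with luciferase-expressing HCMV at 1 PFU/cell, 72 h at 37C, then lysed for luciferase measurement.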
* = called active by the depositor; [ ] = remark or other dose. Unless noted, calls come from the whole dose curve; as a rule, active = well fitted inhibition curve with a large enough effect; inconclusive = small, poorly fitted or top-dose-only effect, or another doubt; inactive = no such curve, though single readings can be large or run the other way.

How did CCSc1nnc(NC(=O)COc2ccc3ccccc3c2)s1 do in these assays?
Shiga inhibitor: 17; HCV inhibitor: -6%; Pf growth 48h: 46%; CHX counter: 2; Pf growth 96h: 14%; HCMV antiviral: 8

What do the screens show for `N=C(CC(O)COc1ccccc1-c1ccccc1)N1CCCCC1` (stereo unspecified)?
Shiga inhibitor: 2; CHX counter: -1

What do the screens show for `CN1CCN(c2nc3ccccn3c(=O)c2C=O)CC1`?
Shiga inhibitor: -7; HCV inhibitor: -8%; Pf growth 48h: 0%; CHX counter: -1; Pf growth 96h: 12%

Results for O=C(NC1=NCCS1)c1ccccc1F ?
HCV inhibitor: 7%; HCMV antiviral: 76

Results for CC(C)(C)NNC(=S)Nc1cccc(C(F)(F)F)c1 ?
Shiga inhibitor: -17; HCV inhibitor: inconclusive; Pf growth 48h: -21%; CHX counter: 2; Pf growth 96h: inconclusive; HCMV antiviral: -25

How did O=C(/C=C/c1ccccc1)c1ccccc1 do in these assays?
Shiga inhibitor: 125*; HCV inhibitor: 10µM*; Pf growth 48h: 14%; CHX counter: 45*; Pf growth 96h: inconclusive; HCMV antiviral: -17

What do the screens show for `CC(=O)Nc1ccc(-c2csc(NC(=O)c3ccc(C)o3)n2)cc1`?
Shiga inhibitor: 11; HCV inhibitor: -17%; CHX counter: -3; Pf growth 96h: 9.3µM*; HCMV antiviral: 39

How did CN(C)CCN(C(=O)c1ccc(S(=O)(=O)N2CCCC2)cc1)c1nc2ccc(Br)cc2s1 do in these assays?
Shiga inhibitor: 57*; HCV inhibitor: -29%; Pf growth 48h: inconclusive; CHX counter: 30*; Pf growth 96h: inconclusive; HCMV antiviral: -5

What do the screens show for `O=Cc1cc([B-](F)(F)F)cs1`?
HCMV antiviral: 20

Results for CC(C)c1cc(C(=O)NC(C)c2ccccc2)no1 (stereo unspecified) ?
HCMV antiviral: 1

What do the screens show for `O=[N+]([O-])c1ccc(S(=O)(=O)N2CCN(C3CCN(Cc4ccccc4)CC3)CC2)cc1`?
Shiga inhibitor: -12; HCV inhibitor: inconclusive; Pf growth 48h: inconclusive; CHX counter: -6; Pf growth 96h: 26%; HCMV antiviral: -30

Results for CCOc1ccc2cc(-c3nnc(Nc4ccc(C)cc4)s3)c(=O)oc2c1 ?
HCMV antiviral: -20

Results for CCOc1ccccc1N(CC(=O)Nc1ccccc1Br)S(=O)(=O)c1ccccc1 ?
HCMV antiviral: -63*

How did CCOc1ccc(C(=O)Nc2ccc3c(c2)OCCO3)cc1Br do in these assays?
HCMV antiviral: 52

What do the screens show for `COc1cccc(CNS(=O)(=O)c2cc3c4c(c2)CCN4C(=O)CC3)c1`?
HCV inhibitor: 3%; Pf growth 48h: 4%; Pf growth 96h: -1%; HCMV antiviral: -6

What do the screens show for `CN1CCc2c(sc3nc(NCCO)n(-c4cccc(Cl)c4)c(=O)c23)C1`?
Shiga inhibitor: -7; HCV inhibitor: 4%; CHX counter: -3; Pf growth 96h: 4.7µM*; HCMV antiviral: -39

What do the screens show for `O=C(/C=C/c1ccco1)NCCc1ccc(F)cc1`?
Shiga inhibitor: 56*; HCV inhibitor: -20%; Pf growth 48h: -13%; CHX counter: 57*; Pf growth 96h: -9%; HCMV antiviral: -78*

What do the screens show for `CCC(=O)N1c2ccccc2CC1C(=O)NCCc1ccccc1C` (stereo unspecified)?
HCMV antiviral: -11

How did O=C(NCCOc1ccccc1)c1ccccc1NC(=O)C1CCCO1 (stereo unspecified) do in these assays?
Shiga inhibitor: 60; HCV inhibitor: -17%; Pf growth 48h: 211%; CHX counter: 41*; Pf growth 96h: -36%; HCMV antiviral: 42

What do the screens show for `NC(N)=NC[C@@H]1COC2(CCCCC2)O1`?
Pf growth 48h: -4%[12.8 µM]; Pf growth 96h: inconclusive

Results for COc1ccc(C(=O)Nc2ccc(Cl)cc2C(=O)N2CCOCC2)cc1 ?
Shiga inhibitor: 14; HCV inhibitor: 7%; Pf growth 48h: 4%; CHX counter: -1; Pf growth 96h: inconclusive; HCMV antiviral: 51

What do the screens show for `O=c1c(-c2cccs2)cc(-n2c(=O)[nH]c3ccccc32)cn1-c1ccccc1`?
HCMV antiviral: -6

How did CCn1cc(Cl)c(C(=O)N2N=C(c3ccc4ccccc4c3)CC2c2ccccc2O)n1 (stereo unspecified) do in these assays?
Shiga inhibitor: 7; HCV inhibitor: inconclusive; Pf growth 48h: 2.1µM*; CHX counter: 3; Pf growth 96h: 1.5µM*; HCMV antiviral: 2

What do the screens show for `Oc1ccccc1N1CCN(c2ncccn2)CC1`?
Shiga inhibitor: -4; HCV inhibitor: 5%; Pf growth 48h: -4%; CHX counter: 9; HCMV antiviral: 16

How did O=C(COc1ccc([N+](=O)[O-])cc1)Nc1nc(-c2ccccn2)cs1 do in these assays?
HCV inhibitor: 10µM*; Pf growth 48h: 9.3µM*; Pf growth 96h: 6.6µM*; HCMV antiviral: -71*

Results for CCCS(=O)(=O)NC(=O)C1(C)CCCN(C(=O)c2ccc(C(=O)OC)cc2)C1 (stereo unspecified) ?
HCMV antiviral: 23

What do the screens show for `C=CCNC(=O)c1cn(CC)c2cc(N3CCN(C(=O)c4ccco4)CC3)c(F)cc2c1=O`?
Shiga inhibitor: -7; HCV inhibitor: -6%; Pf growth 48h: 7.4µM*; CHX counter: -3; Pf growth 96h: inconclusive; HCMV antiviral: -35

Results for CCn1c(=O)c(C(=O)NCc2ccccn2)c(O)c2ccccc21 ?
Shiga inhibitor: -6; HCV inhibitor: -21%; Pf growth 48h: -16%; CHX counter: 0; Pf growth 96h: 12µM*; HCMV antiviral: -28

How did COc1ccc(C(=O)Nc2ccc(C)cn2)c(OC)c1 do in these assays?
Shiga inhibitor: -7; HCV inhibitor: 10µM*; Pf growth 48h: 32%; CHX counter: -3; Pf growth 96h: 3%; HCMV antiviral: -76*
